31 compounds from ChEMBL document CHEMBL1961873, “Compounds: GSK PKIS; Assays: Nanosyn kinase panel” (2012) can be followed below.

Several values for one entry are separate records, joined by “and”; a condition that tells them apart may be missing. Identical values can stand only once.

Sequence of Ribosomal protein S6 kinase alpha-3 (Homo sapiens) (P51812 whole entry): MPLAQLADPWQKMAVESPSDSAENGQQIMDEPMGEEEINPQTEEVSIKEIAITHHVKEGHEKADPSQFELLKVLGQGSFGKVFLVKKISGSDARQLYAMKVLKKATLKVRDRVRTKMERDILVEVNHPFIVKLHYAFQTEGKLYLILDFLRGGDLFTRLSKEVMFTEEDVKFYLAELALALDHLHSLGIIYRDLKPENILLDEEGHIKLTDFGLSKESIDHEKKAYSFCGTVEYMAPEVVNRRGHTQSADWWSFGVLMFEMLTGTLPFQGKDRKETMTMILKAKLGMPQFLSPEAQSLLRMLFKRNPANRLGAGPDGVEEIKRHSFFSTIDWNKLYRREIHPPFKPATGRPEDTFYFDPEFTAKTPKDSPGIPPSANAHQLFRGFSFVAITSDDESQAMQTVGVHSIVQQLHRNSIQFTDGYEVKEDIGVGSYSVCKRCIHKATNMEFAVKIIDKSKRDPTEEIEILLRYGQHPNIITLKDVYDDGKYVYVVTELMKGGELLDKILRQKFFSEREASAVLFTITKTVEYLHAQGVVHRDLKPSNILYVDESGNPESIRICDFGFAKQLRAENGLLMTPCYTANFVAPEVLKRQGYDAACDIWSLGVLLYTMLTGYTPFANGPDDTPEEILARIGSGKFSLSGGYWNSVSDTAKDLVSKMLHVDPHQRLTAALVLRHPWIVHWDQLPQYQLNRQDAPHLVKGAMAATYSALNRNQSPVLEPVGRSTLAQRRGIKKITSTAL

For one experiment, the target named is Ribosomal protein S6 kinase alpha-1 (Homo sapiens) (UniProt Q15418). The following applies: at 1 µM.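 Also: mean inhibition of RSK1, reported in the GSK PKIS screen.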
Sequence of Ribosomal protein S6 kinase alpha-1 (Homo sapiens) (Q15418 whole entry): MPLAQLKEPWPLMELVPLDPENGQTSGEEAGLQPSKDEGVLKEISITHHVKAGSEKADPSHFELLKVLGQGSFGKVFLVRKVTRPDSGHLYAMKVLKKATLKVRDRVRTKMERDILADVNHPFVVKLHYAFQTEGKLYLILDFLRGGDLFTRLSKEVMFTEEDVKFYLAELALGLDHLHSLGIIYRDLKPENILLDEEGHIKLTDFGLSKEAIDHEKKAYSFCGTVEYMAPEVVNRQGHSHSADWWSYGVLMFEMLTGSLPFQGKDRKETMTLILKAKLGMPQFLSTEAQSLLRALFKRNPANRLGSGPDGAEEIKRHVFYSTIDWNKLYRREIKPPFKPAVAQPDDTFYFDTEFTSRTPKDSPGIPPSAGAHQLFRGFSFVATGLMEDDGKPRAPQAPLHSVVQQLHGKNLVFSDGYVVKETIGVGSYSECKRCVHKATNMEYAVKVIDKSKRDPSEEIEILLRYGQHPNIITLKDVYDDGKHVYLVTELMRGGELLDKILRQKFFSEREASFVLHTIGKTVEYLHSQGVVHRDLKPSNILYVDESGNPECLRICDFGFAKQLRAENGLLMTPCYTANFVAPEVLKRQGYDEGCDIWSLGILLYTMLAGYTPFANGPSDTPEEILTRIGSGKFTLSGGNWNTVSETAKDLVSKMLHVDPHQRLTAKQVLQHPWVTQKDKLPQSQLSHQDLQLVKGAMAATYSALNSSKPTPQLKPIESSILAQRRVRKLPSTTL
As usually defined, the inhibition is the change of the read-out against control, counted positive when it falls. Consider `CNC(=O)c1cncc(/C=C/c2ccccc2C)c1`, for which the inhibition worked out at 4.99%.
Consider `CN1CCC(C(=O)Nc2n[nH]c3nc(-c4ccc(O)cc4)c(Br)cc23)CC1`, for which the inhibition was 5.58% and 0.84%.
As to `COc1c(C(N)=O)cc(-c2ccc(Cl)cc2)cc1-c1ccc(S(N)(=O)=O)cc1`, the inhibition was determined as 2.12%.
As to `CN1CCN(Cc2ccc(-c3cc4ncnc(Nc5ccc(OCc6cccc(F)c6)c(Cl)c5)c4s3)o2)CC1`, the inhibition is 3.31% and 6.74%.
On to `NC(=O)c1ccc2c(-c3ccnc(NCCCO)n3)c(-c3ccc(F)cc3)nn2c1`, for which the inhibition worked out at 1.7%.

A further experiment addresses Ribosomal protein S6 kinase alpha-3 (Homo sapiens) (UniProt P51812). The following applies: at 0.1 µM.
Take `CCCNc1cccc(-n2ncc3c(N/N=C/c4ccncc4)ncnc32)c1`: the inhibition was determined as 1.62%.
Turning to `COC(=O)Nc1nc2ccc(Oc3ccc(NC(=O)Nc4cc(C(F)(F)F)ccc4F)cc3)cc2s1`, the inhibition was 0.8%.
As to `N#Cc1ccc2c(-c3ccnc(NC4CC4)n3)c(-c3ccc(F)cc3)nn2c1`, the inhibition worked out at 0.08%.
As for `Fc1cccc(COc2ccc(Nc3ncncc3C#Cc3ccccc3)cc2Cl)c1`, the inhibition amounted to 1.92%.
Consider `NS(=O)(=O)c1cccc(N/C=C2\C(=O)Nc3ccccc32)c1`, for which the inhibition stood at 2.42%.
In the case of `COc1ccccc1-c1cc(/C=C2\C(=O)Nc3ncc(Br)cc32)cc(Br)c1O`, the inhibition is 0.16%.
Consider `COC(=O)Nc1nc2cc(Oc3ccc(NC(=O)Nc4ccccc4)cc3)ccc2[nH]1`, for which the inhibition came out at 2.3%.
The same measure, in the same setting: as for `O=C(O[C@H]1CN[C@H](C#Cc2cc3ncnc(Nc4ccc5c(cnn5Cc5ccccc5)c4)c3s2)C1)N1CCOCC1`, the figure is 0.74%; as for `CCn1c(-c2nonc2N)nc2cncc(C(=O)NCCNC)c21`, 54.5%; as for `Cc1cc(O)cc(C)c1/C=C/c1cncc(C(=O)OC(C)(C)C)c1`, 1.52%.
As to `N#Cc1cccc(Nc2ncc(-c3ccccc3)o2)c1`, the inhibition came out at 0.02%.
For `CNC(=O)c1sc(-n2cnc3cc(OC)c(OC)cc32)cc1OCc1ccccc1C(F)(F)F`, the inhibition was 1.77%.
Still for that read-out and setting: the value for `COc1ccc2ncn(-c3cc(O[C@H](C)c4ccccc4C(F)(F)F)c(C(N)=O)s3)c2c1` was 1.38%; that for `COc1ccc(-c2nn3ncccc3c2-c2ccnc(Nc3ccc(F)c(F)c3)n2)cc1` was 4.49%; that for `Cc1cc(O)cc(C)c1/C=C/c1cncc(C(N)=O)c1` was 1.07%.
With `Fc1ccc(Nc2nccc(-c3c(-c4ccc(C(F)(F)F)cc4)nn4ncccc34)n2)cc1F`, the inhibition is -0.49%.
Consider `c1ccc(-c2n[nH]cc2-c2ccnc(-c3ccc(OCCn4ccnc4)cc3)c2)nc1`, for which the inhibition is 0.64%.
Still for that read-out and setting: the value for `COc1cc(N2CCN(C(C)C)CC2)ccc1Nc1nc(Nc2cccc(F)c2C(=O)O)c2cc[nH]c2n1` was 2.18%; that for `CS(=O)(=O)Nc1ccc(-c2cc(-c3ccccc3)cc(C(N)=O)c2N)cc1` was -0.7%.
Turning to `Nc1ncnc2occ(-c3ccc(NC(=O)Nc4cc(C(F)(F)F)ccc4F)cc3)c12`, the inhibition was 3.22% and 1.04%.
With `COc1cc2c(cc1Nc1nc(Nc3cccc(F)c3C(N)=O)c3cc[nH]c3n1)N(C(=O)CN1CCN(C(C)C)CC1)CC2`, the inhibition stood at 2.2%.
Turning to `CCS(=O)(=O)c1ccc(OC)c(Nc2ncc(-c3cccc(C(C)=O)c3)o2)c1`, the inhibition was found to be 1.27%.
In the case of `CC(C)c1ccc(-c2cc(-c3c[nH]nc3-c3ccccn3)ccn2)cc1`, the inhibition was -0.1%.
As to `O=C(O[C@H]1CN[C@H](C#Cc2cc3ncnc(Nc4ccc5c(ccn5Cc5cc(F)ccc5F)c4)c3s2)C1)N1CCOCC1`, the inhibition worked out at 0.96%.
In the case of `CN(c1ccc(NC(=O)NCCN2CCOCC2)cc1)c1ccnc(Nc2ccc(CS(C)(=O)=O)cc2)n1`, the inhibition is 2.14%.
For `NS(=O)(=O)c1ccc(N/N=C2\C(=O)Nc3cccc(CCc4ccncc4)c32)cc1`, the inhibition came to 2.02%.
For `CNC(=O)c1cncc(/C=C/c2ccccc2C)c1`, the inhibition is 2.14%.
Take `CN1CCC(C(=O)Nc2n[nH]c3nc(-c4ccc(O)cc4)c(Br)cc23)CC1`: the inhibition is 2.78% and 0.04%.
Regarding `COc1c(C(N)=O)cc(-c2ccc(Cl)cc2)cc1-c1ccc(S(N)(=O)=O)cc1`, the inhibition was 1.72%.
`CN1CCN(Cc2ccc(-c3cc4ncnc(Nc5ccc(OCc6cccc(F)c6)c(Cl)c5)c4s3)o2)CC1`: the inhibition is 0.78% and 2.19%.
As to `NC(=O)c1ccc2c(-c3ccnc(NCCCO)n3)c(-c3ccc(F)cc3)nn2c1`, the inhibition is 0.96%.
